About 2,000 (36%) of roughly 5,500 compounds were called active. Not shown: some 18% with an inconclusive outcome. Cut-off read from the data, not from the text of the source: active = normalized growth mostly below about 0.91 (no sharp cut-off); inconclusive = no clear call, values can overlap the other calls; inactive = mostly above about 0.92. Some of the results follow.
Assay: chemical genetic growth profiling, strain panel (AID 1159580);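 note: tested at 20 µM; growth read once vehicle control cultures reached saturation at 30 °C; 1 = growth at the plate median or of vehicle wells; lower values mean less growth of the strain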
Settings: growth OD
[1] = S. cerevisiae deletion strains, locus YAL013W, strain DEP1, active compounds read low
[2] = S. cerevisiae deletion strains, locus YDL101C, strain DUN1, active compounds read low
[3] = S. cerevisiae deletion strains, locus YDR150W, strain NUM1, active compounds read low
[4] = S. cerevisiae deletion strains, locus YGR078C, strain PAC10, active compounds read low
[5] = S. cerevisiae deletion strains, locus YGR229C, strain SMI1, active compounds read low
[6] = S. cerevisiae deletion strains, locus YHR030C, strain SLT2, active compounds read low
[7] = S. cerevisiae deletion strains, locus YMR263W, strain SAP30, active compounds read low
[8] = S. cerevisiae deletion strains, locus YNL128W, strain TEP1, active compounds read low
[9] = S. cerevisiae deletion strains, locus YNL153C, strain GIM3, active compounds read low
[10] = S. cerevisiae deletion strains, locus YAR019C, strain CDC15, active compounds read low
[11] = S. cerevisiae deletion strains, locus YBL105C, strain PKC1, active compounds read low
[12] = S. cerevisiae deletion strains, locus YBR135W, strain CKS1, active compounds read low
[13] = S. cerevisiae deletion strains, locus YBR136W, strain MEC1, active compounds read low
[14] = S. cerevisiae deletion strains, locus YBR160W, strain CDC28, active compounds read low
[15] = S. cerevisiae deletion strains, locus YDL017W, strain CDC7, active compounds read low
[16] = S. cerevisiae deletion strains, locus YDL028C, strain MPS1, active compounds read low
[17] = S. cerevisiae deletion strains, locus YDL108W, strain KIN28, active compounds read low
[18] = S. cerevisiae deletion strains, locus YDL132W, strain cdc53, active compounds read low
[19] = S. cerevisiae deletion strains, locus YDL214C, strain PRR2, active compounds read low
[20] = S. cerevisiae deletion strains, locus YDR052C, strain DBF4, active compounds read low
[21] = S. cerevisiae deletion strains, locus YDR054C, strain cdc34, active compounds read low
[22] = S. cerevisiae deletion strains, locus YDR226W, strain ADK1, active compounds read low
[23] = S. cerevisiae deletion strains, locus YDR477W, strain SNF1, active compounds read low
[24] = S. cerevisiae deletion strains, locus YER123W, strain YCK3, active compounds read low
[25] = S. cerevisiae deletion strains, locus YER133W, strain GLC7, active compounds read low
[26] = S. cerevisiae deletion strains, locus YFL009W, strain cdc4, active compounds read low
[27] = S. cerevisiae deletion strains, locus YFL029C, strain CAK1, active compounds read low
[28] = S. cerevisiae deletion strains, locus YFR003C, strain YPI1, active compounds read low
[29] = S. cerevisiae deletion strains, locus YFR019W, strain FAB1, active compounds read low
[30] = S. cerevisiae deletion strains, locus YFR028C, strain CDC14, active compounds read low
[31] = S. cerevisiae deletion strains, locus YGR040W, strain KSS1, active compounds read low
[32] = S. cerevisiae deletion strains, locus YGR052W, strain FMP48, active compounds read low
[33] = S. cerevisiae deletion strains, locus YGR092W, strain DBF2, active compounds read low
[34] = S. cerevisiae deletion strains, locus YHR079C, strain IRE1, active compounds read low
[35] = S. cerevisiae deletion strains, locus YHR082C, strain KSP1, active compounds read low
[36] = S. cerevisiae deletion strains, locus YHR205W, strain SCH9, active compounds read low
[37] = S. cerevisiae deletion strains, locus YIL147C, strain SLN1, active compounds read low
[38] = S. cerevisiae deletion strains, locus YJL095W, strain BCK1, active compounds read low
[39] = S. cerevisiae deletion strains, locus YJL128C, strain PBS2, active compounds read low
[40] = S. cerevisiae deletion strains, locus YJL157C, strain FAR1, active compounds read low
[41] = S. cerevisiae deletion strains, locus YJR016C, strain ILV3, active compounds read low
[42] = S. cerevisiae deletion strains, locus YJR066W, strain TOR1 (second series), active compounds read low
[43] = S. cerevisiae deletion strains, locus YJR066W, strain TOR1, active compounds read low
[44] = S. cerevisiae deletion strains, locus YKL048C, strain ELM1, active compounds read low
[45] = S. cerevisiae deletion strains, locus YKL067W, strain YNK1, active compounds read low
[46] = S. cerevisiae deletion strains, locus YKL101W, strain HSL1, active compounds read low
[47] = S. cerevisiae deletion strains, locus YKL193C, strain SDS22, active compounds read low
[48] = S. cerevisiae deletion strains, locus YKL203C, strain TOR2, active compounds read low
[49] = S. cerevisiae deletion strains, locus YLR113W, strain HOG1, active compounds read low
[50] = S. cerevisiae deletion strains, locus YLR133W, strain CKI1, active compounds read low
[51] = S. cerevisiae deletion strains, locus YLR403W, strain SFP1, active compounds read low
[52] = S. cerevisiae deletion strains, locus YML070W, strain DAK1, active compounds read low
[53] = S. cerevisiae deletion strains, locus YMR001C, strain CDC5, active compounds read low
[54] = S. cerevisiae deletion strains, locus YMR205C, strain PFK2 (second series), active compounds read low
[55] = S. cerevisiae deletion strains, locus YMR277W, strain FCP1, active compounds read low
[56] = S. cerevisiae deletion strains, locus YNL006W, strain LST8, active compounds read low
[57] = S. cerevisiae deletion strains, locus YNL020C, strain ARK1, active compounds read low
[58] = S. cerevisiae deletion strains, locus YNL161W, strain CBK1, active compounds read low
[59] = S. cerevisiae deletion strains, locus YNL183C, strain NPR1, active compounds read low
[60] = S. cerevisiae deletion strains, locus YNL207W, strain RIO2, active compounds read low
[61] = S. cerevisiae deletion strains, locus YNL222W, strain SSU72, active compounds read low
[62] = S. cerevisiae deletion strains, locus YNL307C, strain MCK1 (second series), active compounds read low
[63] = S. cerevisiae deletion strains, locus YOL078W, strain AVO1, active compounds read low
[64] = S. cerevisiae deletion strains, locus YOL136C, strain PFK27, active compounds read low
[65] = S. cerevisiae deletion strains, locus YOR061W, strain CKA2, active compounds read low
[66] = S. cerevisiae deletion strains, locus YOR119C, strain RIO1, active compounds read low
[67] = S. cerevisiae deletion strains, locus YOR231W, strain MKK1, active compounds read low
[68] = S. cerevisiae deletion strains, locus YOR329C, strain SCD5, active compounds read low
[69] = S. cerevisiae deletion strains, locus YPL031C, strain PHO85, active compounds read low
[70] = S. cerevisiae deletion strains, locus YPL153C, strain RAD53, active compounds read low
[71] = S. cerevisiae deletion strains, locus YPL204W, strain HRR25, active compounds read low
[72] = S. cerevisiae deletion strains, locus YPL209C, strain IPL1, active compounds read low
[73] = S. cerevisiae deletion strains, locus YPL256C, strain CLN2, active compounds read low
[74] = S. cerevisiae deletion strains, locus YPR025C, strain CCL1, active compounds read low
[75] = S. cerevisiae deletion strains, locus YPR106W, strain ISR1, active compounds read low
[76] = S. cerevisiae deletion strains, locus YPR111W, strain DBF20, active compounds read low
[77] = S. cerevisiae deletion strains, strain NNK1, active compounds read low
[78] = S. cerevisiae deletion strains, strain TSCII, active compounds read low

Measured: normalized growth

O=C1NC(=O)/C(=C/c2ccc(OS(=O)(=O)c3ccc(Cl)cc3)cc2)N1
inactive: [1] 1 | S. cerevisiae deletion strains, locus YBR229C, strain ROT2, active compounds read low 1.03 | [2] 0.983 | S. cerevisiae deletion strains, locus YDL134C, strain PPH21, active compounds read low 0.991 | [3] 0.957 | S. cerevisiae deletion strains, locus YEL061C, strain CIN8, active compounds read low 1.01 | [4] 0.983 | [5] 1.01 | [6] 0.989 | S. cerevisiae deletion strains, locus YHR087W, strain rtc3, active compounds read low 1.02 | S. cerevisiae deletion strains, locus YJL187C, strain SWE1, active compounds read low 1.04 | S. cerevisiae deletion strains, locus YJR043C, strain POL32, active compounds read low 0.982 | S. cerevisiae deletion strains, locus YJR075W, strain HOC1, active compounds read low 1.03 | S. cerevisiae deletion strains, locus YLR039C, strain RIC1, active compounds read low 1.02 | S. cerevisiae deletion strains, locus YLR058C, strain SHM2 (second series), active compounds read low 1.02 | S. cerevisiae deletion strains, locus YLR085C, strain ARP6, active compounds read low 0.999 | S. cerevisiae deletion strains, locus YLR262C, strain YPT6, active compounds read low 0.996 | S. cerevisiae deletion strains, locus YML094W, strain GIM5, active compounds read low 1 | S. cerevisiae deletion strains, locus YMR219W, strain ESC1, active compounds read low 1.01 | [7] 1 | [8] 0.978 | [9] 0.99 | S. cerevisiae deletion strains, locus YNL298W, strain CLA4 (second series), active compounds read low 0.976 | S. cerevisiae deletion strains, locus YNL322C, strain KRE1, active compounds read low 0.998 | S. cerevisiae deletion strains, locus YNR030W, strain Alg12, active compounds read low 1 | S. cerevisiae deletion strains, locus YPL055C, strain LGE1, active compounds read low 1.06 | S. cerevisiae deletion strains, locus YPL241C, strain CIN2, active compounds read low 1 | S. cerevisiae deletion strains, locus YPR135W, strain CTF4, active compounds read low 0.978 | S. cerevisiae strains, strain wild type, active compounds read low 0.964

O=C1Nc2ccccc2/C1=C\c1ccc(Cl)cc1
inactive: [10] 0.946 | [11] 0.943 | [12] 0.94 | [13] 0.941 | [14] 0.947 | [15] 0.945 | [16] 0.947 | [2] 0.967 | [17] 0.948 | [18] 0.94 | [19] 0.801 | [20] 0.954 | [21] 0.927 | [22] 0.937 | [23] 0.817 | [24] 0.8 | [25] 0.815 | [26] 0.942 | [27] 0.95 | [28] 0.942 | [29] 0.924 | [30] 0.941 | [31] 0.823 | [32] 0.779 | [33] 0.82 | [34] 0.776 | [35] 0.794 | [37] 0.944 | [38] 0.741 | [39] 0.852 | [40] 0.819 | [41] 0.946 | [42] 0.651 | [43] 0.781 | [44] 0.862 | [45] 0.867 | [46] 0.829 | [47] 0.942 | [48] 0.91 | [50] 0.818 | [51] 0.714 | [52] 0.81 | [53] 0.94 | [54] 0.825 | [55] 0.936 | [56] 0.956 | [57] 0.801 | [58] 0.948 | [59] 0.788 | [60] 0.947 | [61] 0.945 | [62] 0.844 | [63] 0.951 | [64] 0.833 | [65] 0.853 | [66] 0.9 | [67] 0.863 | [68] 0.949 | [69] 0.816 | [70] 0.836 | [71] 0.824 | [72] 0.943 | [74] 0.943 | [75] 0.926 | [76] 0.917 | [77] 0.92 | [78] 0.949
active: [6] 0.755 | [36] 0.519 | [49] 0.692 | [73] 0.742

Cc1cc(C)c(/C=C2\C(=O)Nc3ccccc32)[nH]1
active: S. cerevisiae deletion strains, locus YMR307W, strain GAS1, active compounds read low 0.887 | S. cerevisiae deletion strains, locus YOR083W, strain WHI5 (second series), active compounds read low 0.847
inactive: [1] 0.967 | S. cerevisiae deletion strains, locus YAL040C, strain CLN3, active compounds read low 1.06 | S. cerevisiae deletion strains, locus YCL061C, strain MRC1 (second series), active compounds read low 0.994 | [3] 0.939 | S. cerevisiae deletion strains, locus YDR363W, strain ESC2, active compounds read low 0.987 | S. cerevisiae deletion strains, locus YER002W, strain NOP16, active compounds read low 0.999 | [4] 0.991 | [5] 0.917 | [7] 0.99 | [8] 0.935 | [9] 0.872 | S. cerevisiae deletion strains, locus YNL175C, strain NOP13, active compounds read low 0.992 | S. cerevisiae deletion strains, locus YNL197C, strain WHI3, active compounds read low 0.934 | S. cerevisiae deletion strains, locus YNL224C, strain SQS1, active compounds read low 0.929

CN1C[C@H](C(=O)N[C@]2(C)C[C@@]3(O)C4CCCN4C(=O)[C@H](Cc4ccccc4)N3C2=O)C=C2c3cccc4[nH]cc(c34)C[C@H]21 (stereo not given in full)
inactive: [6] 0.986 | [34] 0.994 | [38] 0.958 | [43] 0.945 | [49] 1 | [59] 0.944 | [67] 0.997 | [73] 0.981

Cc1ccc(C)n1-c1ccc(/C=C2/C(=O)Nc3ccccc32)cc1
active: [6] 0.662 | [49] 0.837 | [73] 0.855
inactive: [10] 0.957 | [11] 0.973 | [12] 0.975 | [13] 0.972 | [14] 0.962 | [15] 0.971 | [16] 0.964 | [2] 0.979 | [17] 0.968 | [18] 0.974 | [19] 0.91 | [20] 0.986 | [21] 0.983 | [22] 0.968 | [23] 0.931 | [24] 0.903 | [25] 0.932 | [26] 0.947 | [27] 0.957 | [28] 0.981 | [29] 0.948 | [30] 0.976 | [31] 0.945 | [32] 0.925 | [33] 0.839 | [34] 0.832 | [35] 0.907 | [36] 0.857 | [37] 0.97 | [38] 0.878 | [39] 0.973 | [40] 0.923 | [41] 0.972 | [42] 0.912 | [43] 0.794 | [44] 0.963 | [45] 0.887 | [46] 0.939 | [47] 0.979 | [48] 1.02 | [50] 0.926 | [51] 0.925 | [52] 0.916 | [53] 0.97 | [54] 0.932 | [55] 0.957 | [56] 0.976 | [57] 0.936 | [58] 0.975 | [59] 0.936 | [60] 0.974 | [61] 0.978 | [62] 0.947 | [63] 0.972 | [64] 0.9 | [65] 0.932 | [66] 0.942 | [67] 0.863 | [68] 0.977 | [69] 0.931 | [70] 0.92 | [71] 0.935 | [72] 0.977 | [74] 0.971 | [75] 0.968 | [76] 0.958 | [77] 0.959 | [78] 0.967

Reference: PubChem BioAssay AID1159580 (chemical genetic matrix, 2015)
